# Bioassay records from PubChem.
# Only some compounds are listed: those with a hit (about 5.2% of all), similar ones and a draw of the others.
# Tau FP inhib: qHTS for Inhibitors of Tau Fibril Formation, Fluorescence Polarization; K18 P301L tau heparin fibrillization, Alexa594 FP, 6 h; Potency, µM (series often up to 57.7 µM), most hits filed as inhibitors; actives 0.39% (n = 280,000); AID 1468, 2008; also: nearly all actives have a fitted effect of over 55% in size
# Target sequence (P10636 561-689 P618L limits assumed): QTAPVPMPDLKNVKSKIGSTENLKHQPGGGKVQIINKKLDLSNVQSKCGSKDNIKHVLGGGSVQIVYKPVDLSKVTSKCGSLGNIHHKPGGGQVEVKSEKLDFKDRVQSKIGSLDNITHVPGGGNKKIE
#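 Recombinant K18 P301L […], labeled with Alexa 594 at 0.24 uM over 15 uM unlabeled; heparin inducer 20 uM final; 37 C, 6 hr; FP endpoint.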
# Tau fluor cs: Counterscreen qHTS for Inhibitors of Tau Fibril Formation, Fluorescence Polarization; tau K18 P301L Alexa594 fluorescence, heparin fibrillization; Potency, µM (series often up to 57.7 µM); actives 0.93% (n = 280,000); AID 1463, 2008; also: nearly all actives have a fitted effect of over 55% in size
#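 Human K18 P301L tau (15 uM unlabeled plus 0.24 uM Alexa 594-labeled, final) in 100 mM sodium acetate pH 7 was mixed with compound and 20 uM heparin and incubated 6 hr at 37 C.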
# Coupling enz: qHTS Assay for Inhibitors of Fructose-1,6-bisphosphate Aldolase from Giardia Lamblia: Coupling assay counterscreen. coupling enzyme system counterscreen, AmpLite Red fluorescence. activity change, negative = inhibition, % at 58.2 µM, hits read low. actives 0.67% (n = 290,000); in the data active = activity change below about -30%
#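 Fluorescence at 525 nm excitation and 598 nm emission measured inhibition of the coupled detection system without aldolase. Compounds (at 57.5 uM final) were preincubated 10 min at room temperature with coupling enzyme reagent before a 20 min substrate/AmpLite Red step.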
# Tau ThT inhib: qHTS for Inhibitors of Tau Fibril Formation, Thioflavin T Binding. AID 1460, 2008. Microtubule-associated protein tau (Homo sapiens), P10636. actives 2.1% (n = 270,000). Potency, µM (titrated, usually from 57.4 µM), hits mostly inhibitors. recombinant tau K18 P301L (four-repeat tau fragment), heparin-induced fibrillization, ThT fluorescence; also: nearly all actives have a fitted effect of over 55% in size
#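 Heparin-induced (20 uM) aggregation of recombinant human K18 P301L tau, 15 uM unlabeled with 0.24 uM labeled, pH 7 acetate buffer, 6 hr at 37 C with compound. Fibrils quantified by 30 uM ThT fluorescence after 1 hr ambient incubation.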
# Sfp PPTase inh: qHTS Assay for Inhibitors of Bacillus subtilis Sfp phosphopantetheinyl transferase (PPTase). AID 1490, 2009. Potency, µM, most hits filed as inhibitors. Biochemical Sfp PPTase activity, qHTS. actives 3.5% (n = 310,000);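 also: the enzyme is Sfp with the accession as filed and its product quenches rhodamine fluorescence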
#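 Fluorescence-quenching assay: 15 nM Sfp-PPTase preincubated 15 min at room temperature with compound, then 5 uM rhodamine-CoA and 12.5 uM BHQ-2-labelled YbbR peptide added. Fluorescence (ex 525/em 598 nm) read at start and after 30 min; difference gives rate.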
# Sfp PPTase conf: Confirmation qHTS Assay for Inhibitors of Bacillus subtilis Sfp phosphopantetheinyl transferase (PPTase); Potency, µM (highest dose often 114 µM), usual class: inhibitors; actives 79% (n = 380); shares compounds with Sfp PPTase inh; AID 2701, 2010; Sfp PPTase enzymatic assay, qHTS titration
# Target sequence (Q9F4F7 whole entry, looked up): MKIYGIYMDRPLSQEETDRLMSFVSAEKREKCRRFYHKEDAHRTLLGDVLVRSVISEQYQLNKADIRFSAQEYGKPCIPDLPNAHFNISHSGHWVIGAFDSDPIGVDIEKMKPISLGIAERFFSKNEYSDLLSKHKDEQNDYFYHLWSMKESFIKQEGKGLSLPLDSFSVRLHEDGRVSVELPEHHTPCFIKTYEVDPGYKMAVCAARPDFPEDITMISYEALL
# Sfp PPTase gel: Gel-Based Assay for Inhibitors of Bacillus subtilis Sfp phosphopantetheinyl transferase (PPTase) | shares compounds with Sfp PPTase inh | purified Sfp, gel-based phosphopantetheinylation read-out | Potency, µM, hits mostly inhibitors | actives 20% (n = 210) | AID 2707, 2010;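 active = potency below 100 µM; inconclusive = dose-dependent response but potency above 100 µM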;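 also: potency is an IC50 for inhibitors of Sfp transfer activity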
# Hits are given with their value; i = inactive; ? = inconclusive; nt = no result given; ! = a repeat was not active. Unless noted, calls follow the shape of the dose curve; as a rule, active = well fitted curve in the direction sought with a large enough effect; inconclusive = small, poorly fitted or top-dose-only effect, or another doubt; inactive = no such curve, though single readings can be large; an effect the other way counts as inactive or inconclusive.
SMILES,Tau FP inhib,Tau fluor cs,Coupling enz,Tau ThT inhib,Sfp PPTase inh,Sfp PPTase conf,others
O=C(NCCCN1CCOCC1)c1sc2cc([N+](=O)[O-])ccc2c1Cl,?,i,-60,28µM,0.89µM,2.4µM,
CCCc1cc(=O)oc2c3c(ccc12)OCN(Cc1ccccc1OC)C3,i,i,nt,i,nt,nt,
NC(=O)c1c(NC(=O)C2CCCO2)sc2c1CCCC2 (stereo not drawn),i,i,i,i,1.3µM,13µM,
Cc1cc2nc3ccc(=[N+](C)C)cc-3sc2cc1N,8.9µM,?,-42,1.1µM,25µM,37µM,
O=C(O)Cc1ccc(NC(=O)Nc2ccc(Br)cc2)cc1,i,i,i,i,40µM,?,
CCOC(=O)CSC1=C(C#N)C(c2ccco2)C(C(=O)Nc2cccc(C(F)(F)F)c2)=C(C)N1 (stereo not drawn),i,i,i,?,i,nt,
NNc1nncc2ccccc12,?,i,-59!,?,5µM!,?,Sfp PPTase gel=74µM
CCOC(=O)c1c(NS(=O)(=O)c2cccc(OC)c2)sc2c1CCC2,i,i,i,?,2.8µM,26µM,
COc1ccc(C(=O)NC(=S)N2CCCc3ccccc32)cc1OC,i,i,i,?,?,nt,
S=C(Nc1ccccn1)c1ccccn1,i,i,i,?,2.8µM,53µM,
Cc1ccc(-c2nc3ncccc3o2)cc1NC(=O)COc1ccc(C(C)C)cc1,i,i,nt,?,nt,nt,
Cn1cc(C(=O)NCc2ccc(Cl)cc2)c(=O)c2cc(S(=O)(=O)N3CCCCCC3)ccc21,i,i,nt,i,nt,nt,
O=C(c1noc2c1CCCCC2)N1CCN(c2cccc(C(F)(F)F)c2)CC1,?,i,nt,i,nt,nt,
COc1ccc(-c2nnc(SCC(=O)Nc3ccc4c(c3)OCCO4)n2N)cc1OC,i,i,i,?,i,nt,
Oc1ccc(-c2csc(-c3cccnc3)n2)c(O)c1,i,i,i,?,i,nt,
CCc1ccc(OCc2ccccc2C(=O)Nc2ccc3nc(C)cc(N)c3c2)cc1,?,?,i,?,13µM,47µM,
CC1=NNC(=O)/C1=C\c1cn(-c2ccccc2)nc1-c1ccccc1,i,i,i,i,3.5µM,42µM,Sfp PPTase gel=19µM
CC[C@H](C)[C@H](N)C(=O)N[C@@H](CC(N)=O)C(=O)N1CCC[C@H]1C(=O)N[C@H](C(=O)N[C@@H](Cc1ccc(O)cc1)C(=O)N[C@@H](CCCN=C(N)N)C(=O)N[C@@H](CC(C)C)C(=O)N[C@@H](CCCN=C(N)N)C(=O)N[C@@H](Cc1ccc(O)cc1)C(N)=O)[C@@H](C)CC,nt,nt,i,nt,i,nt,
Oc1ccc2ccccc2c1N=Nc1ccc(F)cc1,i,i,i,?,i,nt,
Cn1nnc(NC(=S)NC(=O)c2ccco2)n1,i,i,-43,i,6.3µM,?,Sfp PPTase gel=i
COCCn1c(=O)c(-c2ccccc2)nc2cnc(N3CCN(C)CC3)nc21,nt,nt,i,nt,i,nt,
CCN(CC)C1=CC(=O)OC12CCCCC2,i,i,i,i,35µM,?,
CC(C)(C)OC(=O)NCC1CCN(S(=O)(=O)Cc2ccccc2)CC1,nt,nt,i,nt,i,nt,
CCCCOc1ccc(C(=S)N2CCC(C(N)=O)CC2)cc1,i,i,i,i,i,nt,
COC(=O)Oc1nsnc1N1CCOCC1,?,i,i,?,13µM,11µM,
SMILES,Tau FP inhib,Tau fluor cs,Coupling enz,Tau ThT inhib,Sfp PPTase inh,Sfp PPTase conf,others
O=C(CSc1nc2ccc(S(=O)(=O)N3CCOCC3)cc2[nH]1)N1CCOCC1,?,i,i,28µM,6.3µM,3.7µM,
O=[N+]([O-])c1cc2c(cc1C=Nc1ccccc1)OCO2,i,i,nt,?,i,nt,
O=C(Nc1ccccn1)c1sc2cc([N+](=O)[O-])ccc2c1Cl,nt,nt,i,nt,6.3µM,3.7µM,
COc1cccc(/C=N/NC(=O)C(=O)N/N=C/c2cccc(OC)c2O)c1O,i,i,i,?,i,nt,
Cc1ccc(S(=O)(=O)Nc2nc3ccccc3nc2NCc2ccco2)cc1C,i,?,i,?,i,nt,
ONc1cccnc1-n1nc(C(F)(F)F)cc1C(F)(F)F,i,?,i,?,8.9µM,15µM,
NC(=O)N1c2ccccc2CC(=O)c2ccccc21,i,i,-32!,?,35µM!,47µM,Sfp PPTase gel=i
